Values joined by “and” are separate entries in the source; they are usually repeats but may differ in a detail not shown here. Equal entries are not always repeated. Records with an inconclusive call do not appear. The source holds several records for some structures; these can differ, active in one and inactive in another. Active and inactive are the calls of the source. Rule for the calls, unless noted: active = hit-call score of the fitted dose curve at least 0.9, where 1 is the maximum; inactive = score below 0.9.
Assays:
[1] = CCTE_Shafer_MEA_dev_burst_rate: CCTE's Neural Network Formation Assay for Burst Rate, Shafer Lab (AID 2284042);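 for AC50: potency for loss of burst rate below DMSO control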
Procedure, shortened: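 Cells plated, treated day 0; recorded DIV 5, 7, 9, 12; fed and re-treated DIV 5, 9. Endpoint: bursts per recording time, active-electrode well mean, trapezoidal AUC, fitted in decreasing direction against DMSO baseline.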

[2] = CCTE_Shafer_MEA_dev_bursting_electrodes_number: CCTE's Neural Network Formation Assay for Number of Bursting Electrodes, Shafer Lab (AID 2284043; active = hit-call score of the fitted dose curve at least 0.9, where 1 is the maximum;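 for AC50: potency is for loss of bursting electrodes relative to DMSO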)
Procedure, shortened: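 Read-out is the per-well number of electrodes bursting at least once every 2 minutes, recorded on days 5, 7, 9 and 12 and collapsed by trapezoidal area under the curve. Cultures were primary rat cortical neurons on MEA plates, treated continuously from plating.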

[3] = CCTE_Shafer_MEA_dev_per_burst_interspike_interval: CCTE's Neural Network Formation Assay for Burst Interspike Interval, Shafer Lab (AID 2284044);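 for AC50: potency for a decrease of within-burst interspike interval below DMSO level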
Procedure, shortened: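 Readout is the average time between spikes inside single-electrode bursts, taken as a well mean across bursting electrodes. Cortical neurons from rat developed networks on MEA plates under continuous 12-day exposure; recordings on days 5, 7, 9 and 12 were integrated by trapezoidal AUC.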

[4] = CCTE_Shafer_MEA_dev_burst_duration_mean: CCTE's Neural Network Formation Assay for Mean Burst Duration, Shafer Lab (AID 2284045);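 for AC50: curve fitted for loss meaning shorter burst duration than DMSO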
Procedure, shortened: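 Read-out: average first-to-last-spike interval within single-electrode bursts, averaged over bursting electrodes per well, then summarised as area under the curve across days 5, 7, 9 and 12. Developing rat cortical networks were exposed from day 0.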

[5] = CCTE_Shafer_MEA_dev_interburst_interval_mean: CCTE's Neural Network Formation Assay for Mean Interburst Interval, Shafer Lab (AID 2284046);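 note: well-mean interburst interval of bursting electrodes as AUC over four recording days; curve fitted for decrease in interburst interval relative to DMSO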
Procedure, shortened: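 Developing rat cortical networks on 48-well MEAs receive compound from the day of plating. Burst intervals from each active electrode are averaged per well, and AUC over the recording days is fitted in the negative direction against DMSO.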

[6] = CCTE_Shafer_MEA_dev_inter_network_spike_interval_mean: CCTE's Neural Network Formation Assay for Mean Inter-network Spike Interval, Shafer Lab (AID 2284047);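 for AC50: potency for a decrease in mean inter-network spike interval below DMSO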
Procedure, shortened: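 Rat cortical cultures, 1.5 x 10^5 cells/well on 48-well MEA plates; continuous exposure days 0–12, medium and compound refreshed DIV 5, 9. Mean time between consecutive network-spike peaks; AUC across DIV 5/7/9/12; DMSO baseline, negative fitting direction.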

[7] = CCTE_Shafer_MEA_dev_network_spike_number: CCTE's Neural Network Formation Assay for Number of Network Spikes, Shafer Lab (AID 2284048);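 for AC50: fit as a loss of signal meaning fewer network spikes than DMSO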
Procedure, shortened: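 Developing networks of primary rat cortical neurons are treated over 12 days starting at plating, with media and compound fully replaced on DIV 5 and 9. Network spike counts from four recording days are integrated as trapezoidal AUC.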

[8] = CCTE_Shafer_MEA_dev_network_spike_peak: CCTE's Neural Network Formation Assay for Mean Number of Electrodes in Network Spike, Shafer Lab (AID 2284049);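 for AC50: fitted for loss of signal meaning fewer electrodes in network spikes than DMSO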
Procedure, shortened: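 Rat cortical primary culture, 1.5 x 10^5 cells/well, 48-well MEA (16 electrodes/well). Dosing day 0 through DIV 12, full media/compound exchange DIV 5, 9. AxIS adaptive spike detection; AUC over days 5/7/9/12; loss-of-signal vs DMSO.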

[9] = CCTE_Shafer_MEA_dev_spike_duration_mean: CCTE's Neural Network Formation Assay for Mean Spike Duration, Shafer Lab (AID 2284051);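 note: mean network spike duration pooled as area under curve over DIV 5 to 12 recordings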;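 for AC50: potency for a decrease in mean network spike duration versus DMSO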
Procedure, shortened: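 Readout is the average length of network spikes, clustered firing across electrodes, summed over DIV 5, 7, 9 and 12 as area under the curve. Neurons from rat cortex developed networks on MEA plates under continuous 12-day exposure.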

[10] = CCTE_Shafer_MEA_dev_network_spike_duration_std: CCTE's Neural Network Formation Assay for Standard Deviation of Network Spike Duration, Shafer Lab (AID 2284052);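 note: area under curve of spike duration SD across recording days 5 to 12; hits are decreases in network spike duration SD versus DMSO vehicle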
Procedure, shortened: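 Read-out is the trapezoidal area-under-the-curve across recordings made on days 5, 7, 9 and 12, fitted in the negative direction against DMSO baseline. Neurons were primary rat cortical cells treated from day 0, with treatment renewed at each feed.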

[11] = CCTE_Shafer_MEA_dev_LDH: CCTE's Lactate Dehydrogenase Assay for Cytotoxicity in the Neural Network Formation Assay, Shafer Lab (AID 2284068; active = hit-call score of the fitted dose curve at least 0.9, where 1 is the maximum;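 note: exposure for twelve days from plating with re-dosing on DIV 5 and 9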)
Procedure, shortened: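 Cytotoxicity companion to network-formation recordings: rat cortical neurons received compound over 12 days of development, re-dosed at DIV 5 and 9 feeds. Viability was inferred from LDH enzyme activity relative to DMSO.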

[12] = CCTE_Shafer_MEA_acute_AB: CCTE's Alamar Blue Assay for Cytotoxicity in the Neural Acute Assay, Shafer Lab (AID 2284069; active = hit-call score of the fitted dose curve at least 0.9, where 1 is the maximum;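 note: active compounds lower the viability signal compared with DMSO wells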)
Procedure, shortened: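 Metabolic activity in chemically exposed rat cortical neurons (MEA cultures, day 13/15 post-plating) measured via CellTiter Blue resazurin reduction, 544/590 nm fluorescence; fitted relative to DMSO, with signal loss indicating reduced viability.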

[13] = CCTE_Shafer_MEA_acute_LDH: CCTE's Lactate Dehydrogenase Assay for Cytotoxicity in the Neural Acute Assay, Shafer Lab (AID 2284086; active = hit-call score of the fitted dose curve at least 0.9, where 1 is the maximum;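 note: active means LDH release rises above DMSO vehicle level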)
Procedure, shortened: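 Primary rat cortical neurons on 48-well MEA plates, treated on day 13 or 15 post-plating. After the 40-min recording with compound, medium LDH release was read by absorbance at 490 nm. Gain of signal was fitted against DMSO negative control.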

[14] = CCTE_Shafer_MEA_dev_mutual_information_norm: CCTE's Neural Network Formation Assay for Mutual Information Normalization, Shafer Lab (AID 2284091);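 for AC50: mutual information between electrodes summarised as area under curve across four recording days; potency is for a decrease in mutual information relative to DMSO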
Procedure, shortened: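 Developing rat cortical networks on 16-electrode MEA wells are treated throughout formation (DIV 0–12). Shared electrode information is recorded four times, converted to area-under-curve, and fitted for decreases against DMSO vehicle.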

[15] = CCTE_Shafer_MEA_dev_correlation_coefficient_mean: CCTE's Neural Network Formation Assay for Mean Correlation Coefficient, Shafer Lab (AID 2284093);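 for AC50: well mean pairwise spike train correlation integrated as AUC over recording days 5 to 12; potency fitted for loss of correlation relative to DMSO vehicle wells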
Procedure, shortened: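 Read-out: well-mean correlation coefficient of spike trains between electrode pairs, collapsed over four recording days as trapezoidal area-under-the-curve. Developing rat cortical neuron networks grown on MEAs received test chemical continuously from plating.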

[16] = CCTE_Shafer_MEA_dev_AB: CCTE's Alamar Blue Assay for Cytotoxicity in the Neural Network Formation Assay, Shafer Lab (AID 2284083; active = hit-call score of the fitted dose curve at least 0.9, where 1 is the maximum;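 note: twelve days of exposure from plating with re-dosing on DIV 5 and 9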)
Procedure, shortened: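 Fluorescent resazurin reduction serves as the viability read-out, with DMSO as negative control and baseline. Cells were primary rat cortical neurons grown on MEA plates and dosed from day 0 to day 12, treatment renewed on DIV 5 and 9.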

DIO2 (gene 1734) = assay: CCTE_GLTED_hDIO2: CCTE's human Deiodinase 2 (DIO2) Inhibition Assay, Great Lakes Toxicology and Ecology Division (GLTED) Lab (AID 2284050; active = hit-call score of the fitted dose curve at least 0.9, where 1 is the maximum)
Procedure, shortened: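 Cell-free human DIO2 enzyme was incubated with test chemical for 3 h; iodide liberated from substrate was then quantified by the Sandell-Kolthoff reaction (absorbance), run in triplicate. Loss of signal versus DMSO baseline indicated inhibition.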

DIO3 (gene 1735) = assay: CCTE_GLTED_hDIO3: CCTE's human Deiodinase 3 (DIO3) Inhibition Assay, Great Lakes Toxicology and Ecology Division (GLTED) Lab (AID 2284055; active = hit-call score of the fitted dose curve at least 0.9, where 1 is the maximum;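 note: potency is for inhibition seen as loss of released iodide signal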)
Procedure, shortened: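 Cell-free assay with human DIO3 enzyme produced by adenovirus expression; enzyme incubated with test chemical for 3 hours. Liberated iodide then measured by Sandell-Kolthoff absorbance; loss of signal versus DMSO baseline indicates inhibition, run in triplicate.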

Measured: AC50

CC(C)(c1ccc(O)cc1)c1ccc(O)cc1
active: [2] 9.89 µM and 15 µM | [8] 20800 nM | [9] 15000 nM | [14] 1950 nM
inactive: [1] | [2] | [3] | [4] | [5] | [6] | [7] | [8] | [9] | [10] | [11] | [12] | [13] | [14] | [15]

CCCN(CCC)C(=O)SCC
not listed: [12] | [13] | DIO2 (gene 1734) | DIO3 (gene 1735)
inactive: all other assays above

C=CCOC(Cn1ccnc1)c1ccc(Cl)cc1Cl (stereo not drawn)
inactive: [12] | [13]

CCOC(=O)C(C)Oc1ccc(Oc2nc3ccc(Cl)cc3o2)cc1 (stereo not drawn)
active: DIO2 (gene 1734) 44600 nM | DIO3 (gene 1735) 15300 nM

C#CCOC(=O)[C@@H](C)Oc1ccc(Oc2ncc(Cl)cc2F)cc1
active: [16] 10.1 nM
not listed: [13] | DIO2 (gene 1734) | DIO3 (gene 1735)
inactive: all other assays above

CCCCOCCOCCOCc1cc2c(cc1CCC)OCO2
active: [2] 15.9 µM | [8] 16900 nM | [11] 15300 nM
not listed: [12] | [13] | DIO2 (gene 1734) | DIO3 (gene 1735)
inactive: all other assays above

CCNc1nc(N)nc(Cl)n1
inactive: [12] | [13]

O=C(Nc1ccc([N+](=O)[O-])cc1Cl)c1cc(Cl)ccc1O
inactive: [12] | [13]

CC(C)CCCCCCc1ccc(O)cc1
active: DIO2 (gene 1734) 93100 nM | DIO3 (gene 1735) 18800 nM
inactive: [12] | [13]

COCCO
not listed: [12] | [13] | [16] | DIO2 (gene 1734) | DIO3 (gene 1735)
inactive: all other assays above

CCCCC(CC)CN1C(=O)C2C3C=CC(C3)C2C1=O (stereo not drawn)
active: [2] 4.86 µM
not listed: DIO2 (gene 1734) | DIO3 (gene 1735)
inactive: all other assays above

O=C(O)c1ccccc1
not listed: [2] | [16] | DIO2 (gene 1734) | DIO3 (gene 1735)
inactive: all other assays above

CC(=O)S[C@@H]1CC2=CC(=O)CC[C@]2(C)[C@H]2CC[C@@]3(C)[C@@H](CC[C@@]34CCC(=O)O4)[C@H]12
active: DIO2 (gene 1734) 26100 nM | DIO3 (gene 1735) 100000 nM

CCCN(CCC)c1c([N+](=O)[O-])cc(C(F)(F)F)c(N)c1[N+](=O)[O-]
active: DIO2 (gene 1734) 20000 nM | DIO3 (gene 1735) 21400 nM
inactive: [13]

Cc1nn(C)c(Oc2ccccc2)c1C=NOCc1ccc(C(=O)OC(C)(C)C)cc1
inactive: [12] | [13]
active: [1] 5.44 nM | [2] 0.00163 µM | [3] 2.74 nM | [4] 0.277 nM | [5] 2.91 nM | [6] 3.61 nM | [7] 1.4 nM | [8] 3.17 nM | [9] 1.41 nM | [10] 0.953 nM | [11] 2 nM | [16] 9.23 nM | [14] 1.28 nM | [15] 2.29 nM

Source: PubChem BioAssay (EPA / NIEHS)
